High-throughput results as filed in PubChem.
The list is a sample of the results.
aSyn UTR act: Activators working through SNCA 5'UTR binding (MLPCN). alpha-synuclein 5'UTR reporter, activators screen. activity score, % (tested at 7.5 µM), hits read low. 300,000 compounds, 7.1% hits; in the data active = activity score below about -60%
Hits are given with their value.

CCOc1ccc(NC(=O)c2cccc3c2C(=O)N(Cc2cccnc2)C3)cc1 was read as aSyn UTR act -110.7.
For CC(C)(C)C1CCC(OC(=O)c2cncc(Br)c2)CC1 (stereo not given) the results were aSyn UTR act -123.
COc1ccc2oc(=O)c(C(=O)Nc3cccc(C)c3)cc2c1 was read as aSyn UTR act -128.
`COc1ccc(-c2csc3nc(-c4ccccc4F)oc(=O)c23)cc1` gave aSyn UTR act -101.
`CCOC(=O)CCn1nc(-c2ccc(Cl)cc2)cc1N` gave aSyn UTR act -128.8.
Screening COc1ccccc1-c1nnc(Nc2nc3c(OC)cccc3s2)o1 returned aSyn UTR act inactive.
Screening Clc1ccc(Sc2cnc3ccccc3n2)cc1 returned aSyn UTR act -75.2.
For c1ccc(CSc2nnnn2-c2ccc3c(c2)OCCO3)nc1 the results were aSyn UTR act -71.
CCCCOc1ccc(-c2[nH]ncc2C=O)cc1 was read as aSyn UTR act -82.
Screening O=C(Cc1ccc(Cl)cc1)c1ccc(O)cc1 returned aSyn UTR act -151.
For COC(=O)c1ccccc1SC(CC(=O)c1ccccc1)c1ccc(F)cc1 (stereo not given) the results were aSyn UTR act -67.9.
Screening COc1ccc2cc(C(=O)C3CCCN(C(=O)CCc4ccccn4)C3)ccc2c1 (stereo not given) returned aSyn UTR act -92.6.
`CCC1(COC(=O)Nc2cccc(Cl)c2)COC1` gave aSyn UTR act -93.
CC(C)CC1c2[nH]c3ccccc3c2CCN1C(=O)c1cnccn1 (stereo not given) was read as aSyn UTR act -95.
N/C(=N\OC(=O)Cc1ccccc1)c1ccccn1 was read as aSyn UTR act -77.
`CCOC(=O)c1ccc(NC(=O)c2ccco2)cc1` gave aSyn UTR act -189.
O=S(=O)(c1ccc(Cl)cc1)c1snnc1-c1ccccc1 was read as aSyn UTR act inactive.
For Cc1cccc(-c2nnc(SCC(=O)N3CCCC3)o2)c1 the results were aSyn UTR act -83.
O=C(Nc1cc(S(=O)(=O)N2CCCCC2)ccc1Cl)c1ccccc1NS(=O)(=O)c1ccc(F)cc1 was read as aSyn UTR act inactive.
`Cc1ccc(C)c(NC(=O)c2ccccc2O)c1` gave aSyn UTR act -96.
For Cc1cc(=O)[nH]c(N/N=C/c2cc(C)n(-c3ccccc3)c2C)n1 the results were aSyn UTR act -63.
Screening O=C(Nc1cccc2ccccc12)N1N=CCC1c1ccccc1 (stereo not given) returned aSyn UTR act -89.
Screening c1ccc(Nc2nc3ccccc3n3nnnc23)cc1 returned aSyn UTR act -74.5.
`Clc1ccc(Cl)c(-c2nc(-c3ccncc3)no2)c1` gave aSyn UTR act -131.
For Cn1c(/C=C/c2ccc([N+](=O)[O-])o2)nc2ccccc2c1=O the results were aSyn UTR act inactive.
For CCOC(=O)c1c(-c2ccccc2)cn2c(C)cc(C)nc12 the results were aSyn UTR act -150.2.
CCOc1ccc(N2C(N)=NC(N)=NC2(C)C)cc1 was read as aSyn UTR act inactive.
`ClC1=C(Cl)C(Cl)=C(Cl)C1=C/C=C/c1ccccc1` gave aSyn UTR act inactive.
C=CCn1cccc(C(=O)Nc2ccc(F)cc2)c1=O was read as aSyn UTR act -101.0.
S=C(NCCN1CCOCC1)N/N=C/c1c2ccccc2cc2ccccc12 was read as aSyn UTR act -74.1.
Screening COc1cccc2sc3ccc(C#Cc4ccc(N)cc4)cc3c(=O)c12 returned aSyn UTR act -111.
Cc1cc(C(=O)COC(=O)c2ccc3c(c2)OCO3)c(C)n1CC1CCCO1 (stereo not given) was read as aSyn UTR act -68.
`O=C(C#Cc1ccccc1)c1ccco1` gave aSyn UTR act -141.
Screening Cc1cc(/C=C2/C(=O)N(C)C(=S)N2C)ccc1N1CCCC1 returned aSyn UTR act -212.4.
For COc1cc2ccccc2cc1C(=O)Nc1ccc(N2CCN(C)CC2)cc1 the results were aSyn UTR act -176.
O=C(Cc1ccccc1)Nc1nnc(-c2cccs2)s1 was read as aSyn UTR act -142.
Screening COc1ccc(O)c(C(=O)c2cnn(-c3ccccn3)c2)c1 returned aSyn UTR act -130.
For COc1ccccc1NC(=O)Nc1ccc2c(c1)OCCO2 the results were aSyn UTR act -131.
Screening COc1cc(CN2CCC(C(=O)NCCC(C)C)CC2)ccc1OCc1ccccc1 returned aSyn UTR act -173.0.
COc1cc(O)c2c(=O)c3c(OC)c(O)ccc3oc2c1 was read as aSyn UTR act -78.
COC(=O)c1c(NC(=O)c2nc3ccccc3s2)sc2c1CC(C)(C)NC2(C)C was read as aSyn UTR act inactive.
For Cc1ccccc1OCC(O)CNC1CCC(NCC(O)COc2ccccc2C)CC1 (stereo not given) the results were aSyn UTR act inactive.
`CC1CCC2(CC1)NC(=O)N(NC(=O)CCl)C2=O` (stereo not given) gave aSyn UTR act -77.
Cc1ccn2c(c1)nc(=S)n2C(=O)c1ccco1 was read as aSyn UTR act -202.
Screening CCc1ccc(-n2cc(-c3ccc([N+](=O)[O-])cc3)[nH]c2=S)cc1 returned aSyn UTR act -108.
For COc1ccc(C)c2sc(N(CCCN(C)C)C(=O)c3ccc4c(c3)OCCO4)nc12 the results were aSyn UTR act -97.0.
`CCOc1ccc2cc(/C=C/C(=O)c3ccco3)c(Cl)nc2c1` gave aSyn UTR act -172.2.
For COC(=O)c1c(C)oc2ccc(N(C(=O)c3ccncc3)S(=O)(=O)c3ccc(C)cc3)cc12 the results were aSyn UTR act inactive.
`COc1cc(CNC(C)c2ccccc2)cc(Br)c1OCc1ccc(F)cc1` (stereo not given) gave aSyn UTR act inactive.
`O=S(=O)(/N=C(/NC(=S)Nc1ccccc1)c1ccccc1)c1ccc(Cl)cc1` gave aSyn UTR act -99.
`O=S(=O)(c1ccc(F)cc1)c1snnc1-c1ccccc1` gave aSyn UTR act -76.
For Cc1cccc(-c2noc(-c3ccccc3C(=O)NCc3ccco3)n2)c1 the results were aSyn UTR act -61.8.
`COc1cc(SC)ccc1C(=O)Nc1ccon1` gave aSyn UTR act -109.
`O=C(NNC1=NCCCCC1)Nc1cccc(Cl)c1` gave aSyn UTR act -136.
For C/C(=N/NC(=O)c1ccoc1C)c1cccc(NC(=O)C(F)(F)F)c1 the results were aSyn UTR act -128.
For Cc1ccc2nc(NC(=O)c3ccc4c(c3)OCO4)sc2c1 the results were aSyn UTR act -130.
`O=C(c1cccs1)c1coc2ccc(O)cc12` gave aSyn UTR act -199.9.
For Cc1nc(NC(=O)CN2CCOCC2)sc1-c1ccccc1 the results were aSyn UTR act -74.2.
Screening O=C(CSc1n[nH]c(-c2ccccc2O)n1)N1CCOCC1 returned aSyn UTR act -70.1.
`O=C(Nc1ccc2c(c1)OCO2)Nc1ccc(F)cc1F` gave aSyn UTR act -137.8.
For N/C(=N\OC(=O)Cc1ccc(Cl)cc1)c1ccccn1 the results were aSyn UTR act -154.
For O=[N+]([O-])c1ccc2cn(-c3ccccc3)nc2c1 the results were aSyn UTR act -200.
CC(C)OC(=O)/C(=C\c1ccc2c(c1)c1ccccc1n2C)NC(=O)c1ccccc1 was read as aSyn UTR act -112.8.
O=C(CSc1cccs1)NCCc1ccccc1 was read as aSyn UTR act -63.5.
Screening Cc1cccc(NC(=O)c2ccc(NCC3CCCO3)c([N+](=O)[O-])c2)c1 (stereo not given) returned aSyn UTR act -63.8.
